TMEM16A inh: blocks the mouse calcium-activated chloride channel TMEM16A. Q8BHY3. HEK293 TMEM16A/YFP iodide influx fluorescence, ionomycin. normalized B-score (activity score, 25-100; higher = stronger inhibition) at 10 µM. 1.2% of 310,000 active;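 active means ratio plate-corrected score three or more library SD toward inhibition, starting fluorescence score within five deviations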;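 further: score derived from kinetic fluorescence span divided by baseline fluorescence per well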
CHT allo act: allosterically activates the human high affinity choline transporter; 0.49% of 310,000 active; CHT-expressing cells, membrane potential dye, choline EC20; hits give high values; LV-AA mutant CHT in HEK293 cells; B-score at 10 µM; Q9GZV3; AID 488977;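 active means initial fluorescence not abnormally high and integrated response B-score, plate-corrected, over 3 SD above library mean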
Kir21 block: Kir2.1 (mouse) channel inhibition. P35561. HEK293-Kir2.1, FluxOR thallium flux fluorescence; hits give low values. B-score at 10 µM. 0.85% of 310,000 active. AID 1672;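 active means fluorescence ratio B-score at or below minus 3 SD of library scores, with starting-brightness B-score within 2 SD, cut at about -4.2 in these data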;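 further: channel flux triggered by added potassium and thallium sulfate stimulus; B-score of peak minus minimum fluorescence over baseline after thallium stimulus; more negative B-score means stronger Kir2.1 block with less thallium influx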
ANO1 activ: mouse TMEM16A channel activation, primary screen; HEK293 TMEM16A/YFP-H148Q/I152L, iodide quench fluorescence; hits give low values; B-score at 10 µM; 0.3% of 340,000 active; AID 623877;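 active means fluorescence-ratio B-score plate-corrected deviation score at least 3 library SD below zero, with starting fluorescence score within 5 deviations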;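 further: channel opened by trigger with iodide after compound preincubation; score built on the fluorescence ratio of max minus min over baseline; more negative score means more quench and so TMEM16A activation or potentiation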
CHT block: inhibits the human high affinity choline transporter; Q9GZV3; CHT-expressing cells, membrane potential dye, choline response; hits give low values; B-score at 10 µM; 0.86% of 310,000 active; AID 488975;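 active means B-score over 3 SD under the library average, and starting fluorescence ratio not unusually high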;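 further: choline stimulus applied at its EC90 after an EC20 pre-addition; B-score computed on integrated fluorescence ratio after choline addition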
Rce1 inhib: yeast Ras-converting enzyme inhibition | yeast membranes, quenched prenylated peptide cleavage fluorescence | calls only | 0.27% of 290,000 active | AID 2563;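 active means fall in fluorescence gain of 50% or more versus controls, with final raw signal at or below 3038400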;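 further: plate controls were neutral control wells for no effect and wells lacking membranes for full effect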
Active calls of the source: *. The list is not random: actives were taken first. Their share in the collection is about 3.2%.

CCOc1cc(C(=S)N2CCCCC2)ccc1OS(=O)(=O)c1ccc(Br)cc1 was read as TMEM16A inh inactive, CHT allo act inactive, Kir21 block 0.67, ANO1 activ inactive, CHT block inactive and Rce1 inhib inactive.
For COc1ccc(S(=O)(=O)NCC(c2ccc(F)cc2)N2CCOCC2)cc1Br (stereo not drawn) the results were ANO1 activ inactive.
COc1ccc(C2=NN(C(=O)CN3CCCCC3)C(c3ccc(C)cc3)C2)cc1 (stereo not drawn) was read as TMEM16A inh inactive, CHT allo act inactive, Kir21 block -1.61, ANO1 activ inactive, CHT block inactive and Rce1 inhib inactive.
Screening Cn1c(-c2ccccc2)cnc1NCc1ccc(F)cc1 returned Kir21 block -4.89*, ANO1 activ inactive and Rce1 inhib inactive.
`CC(=O)c1ccc(C(=O)N2CCCC(CCC(=O)N(C)CCc3ccccn3)C2)s1` (stereo not drawn) gave TMEM16A inh inactive, CHT allo act inactive, Kir21 block 0.96, ANO1 activ inactive, CHT block inactive and Rce1 inhib inactive.
Screening CCc1ccc2oc(-c3ccc(OC)cc3)cc(=Nc3c(C)n(C)n(-c4ccccc4)c3=O)c2c1 returned TMEM16A inh 100*, CHT allo act inactive, Kir21 block 1.41, ANO1 activ inactive, CHT block inactive and Rce1 inhib inactive.
For Cc1nc2ccccc2n1CC(O)COc1ccc(Br)cc1 (stereo not drawn) the results were TMEM16A inh 25*, CHT allo act inactive, Kir21 block 0.05, ANO1 activ inactive, CHT block inactive and Rce1 inhib inactive.
Screening CCOc1ccc(-n2ccn(CC(=O)NCCc3ccccc3)c(=O)c2=O)cc1 returned Kir21 block -0.22, ANO1 activ inactive and Rce1 inhib inactive.
`Cc1c(C(=O)NCc2cccnc2)sc2nc(-c3ccccc3)cn12` gave TMEM16A inh inactive, CHT allo act inactive, Kir21 block -0.03, ANO1 activ inactive, CHT block inactive and Rce1 inhib inactive.
CC(C)(C)c1ccc(OCCCNC2CCCC2)cc1 was read as TMEM16A inh inactive, CHT allo act inactive, Kir21 block -4.26*, ANO1 activ inactive, CHT block inactive and Rce1 inhib inactive.
COc1cc(C(=O)Nc2nc(-c3ccc(F)cc3)cs2)ccc1OCC(=O)N1CCOCC1 was read as TMEM16A inh 25*, CHT allo act inactive, Kir21 block -0.61, ANO1 activ inactive, CHT block inactive and Rce1 inhib inactive.
`Cc1nc(N2CCN(C(=O)COc3ccccc3)CC2)c2c(C)c(C)sc2n1` gave TMEM16A inh 100*, CHT allo act inactive, Kir21 block 0.6, ANO1 activ inactive, CHT block -7.53* and Rce1 inhib inactive.
Screening CCCCn1c(SCN2C(=O)c3ccccc3C2=O)nc2cc(S(N)(=O)=O)ccc21 returned Kir21 block -0.69, ANO1 activ inactive and Rce1 inhib inactive.
`CN(c1ccc(O)cc1)S(=O)(=O)c1ccc2ccccc2c1` gave TMEM16A inh inactive, CHT allo act inactive, Kir21 block -5.86*, ANO1 activ inactive, CHT block inactive and Rce1 inhib inactive.
N#Cc1c(C(F)(F)F)cc(-c2ccccc2Cl)[nH]c1=O was read as TMEM16A inh 100*, CHT allo act inactive, Kir21 block 1.45, ANO1 activ inactive, CHT block inactive and Rce1 inhib inactive.
Screening Cc1nc2sc3c(=O)[nH]nnc3c2c(C)c1Br returned TMEM16A inh inactive, CHT allo act inactive, Kir21 block 0.35, ANO1 activ inactive, CHT block inactive and Rce1 inhib inactive.
Screening COC(=O)c1ccccc1NC(=O)CN1CCc2ccccc2C1 returned TMEM16A inh inactive, CHT allo act inactive, Kir21 block -2.23, ANO1 activ inactive, CHT block inactive and Rce1 inhib inactive.
`COCCCNC(=O)CCNS(=O)(=O)c1ccc(C)cc1` gave TMEM16A inh 25*, CHT allo act inactive, Kir21 block -0.1, ANO1 activ inactive and CHT block inactive.
Screening c1ccc(-c2ccc(-c3cn4c(n3)CCC4)cc2)cc1 returned TMEM16A inh inactive, CHT allo act inactive, Kir21 block -1.17, ANO1 activ inactive, CHT block inactive and Rce1 inhib active.
`Cc1cc(N/N=C/c2ccc(O)c(C)c2O)nc(-c2ccccc2O)n1` gave TMEM16A inh inactive, CHT allo act inactive, Kir21 block 1.72, ANO1 activ inactive, CHT block inactive and Rce1 inhib active.
For Cc1[nH]n(-c2ccc([N+](=O)[O-])cc2)c(=O)c1C=NCCN1CCN(C(=O)c2ccccc2)CC1 the results were TMEM16A inh inactive, CHT allo act inactive, Kir21 block -0.2, ANO1 activ inactive, CHT block inactive and Rce1 inhib inactive.
`CN(CC(=O)Nc1ccc(Cl)c(C(F)(F)F)c1)C(=O)c1ccc(OCC2CCCO2)cc1` (stereo not drawn) gave TMEM16A inh inactive, CHT allo act inactive, Kir21 block -1.15, ANO1 activ inactive, CHT block inactive and Rce1 inhib inactive.
Screening COc1cc(/C=C/C(=O)OCC(=O)N(CC(C)C)c2c(N)n(Cc3ccccc3)c(=O)[nH]c2=O)ccc1O returned ANO1 activ -21.8*.
O=C(O)c1ccc2cccc(Cl)c2c1O was read as TMEM16A inh inactive, CHT allo act inactive, Kir21 block 1.15, ANO1 activ inactive, CHT block inactive and Rce1 inhib active.
`Cc1ccc(C23CC4CC(CC(C(N)=O)(C4)C2)C3)cc1` gave TMEM16A inh inactive, CHT allo act inactive, Kir21 block -0.05, ANO1 activ inactive, CHT block inactive and Rce1 inhib inactive.
Screening CCCCOc1ccc(Br)cc1CSC(=N)N returned Kir21 block -7.55*, ANO1 activ inactive and Rce1 inhib inactive.
CCOc1ccc(S(=O)(=O)Nc2cnc3ccccc3c2)cc1 was read as TMEM16A inh 25*, CHT allo act inactive, Kir21 block 1.26, ANO1 activ inactive, CHT block inactive and Rce1 inhib inactive.
Nc1nonc1-n1nnc(C(=O)N/N=C/c2ccoc2)c1CSc1ccccc1 was read as TMEM16A inh inactive, CHT allo act inactive, Kir21 block -0.73, ANO1 activ inactive, CHT block inactive and Rce1 inhib active.
Screening CCOC(=S)SCC(=O)Nc1ncc(C)s1 returned TMEM16A inh inactive, CHT allo act inactive, Kir21 block 0.04, ANO1 activ inactive, CHT block inactive and Rce1 inhib inactive.
CSCCC1NC(=O)N(CC(=O)N2N=C(c3ccc(Cl)cc3)CC2c2ccco2)C1=O (stereo not drawn) was read as TMEM16A inh 25*, CHT allo act inactive, Kir21 block 1.56, ANO1 activ inactive, CHT block inactive and Rce1 inhib inactive.

Screens as filed in PubChem.
